The values below come from PubChem BioAssay (NCI).

The panel holds about 83,000 compounds, 20% with a hit somewhere; the sample as a whole holds those more often.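 96-well plates, one dose, 48 hours. Percent growth reported; active if below 10.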 Values without a mark were called inactive. Activity calls are given as the source filed them.

Among the test systems are SK-MEL-2 melanoma; EKVX NSCLC; SN12C renal; UO-31 renal; TK-10 renal; ACHN renal; CAKI-1 renal; A498 renal; MOLT-4 leukemia; CCRF-CEM leukemia.
What all share (experiment): NCI-60 one-dose screen, 48 h (100 = growth as untreated, 0 = no growth, -100 = all killed)
Holding throughout (settings): 10 µM unless noted

For the compound `Cc1ccc(Nc2cc(Cl)c([N+](=O)[O-])cc2[N+](=O)[O-])cc1`, the growth with SK-MEL-2 melanoma was 28.3%; in the assay on EKVX NSCLC, 102%; with SN12C renal it was 24.6%; with UO-31 renal it was 77.7%; in the assay on TK-10 renal it was 15.5%; with ACHN renal it was 26%. Further, the growth in the assay on CAKI-1 renal was 32.8%; in the assay on A498 renal, 92.3%; with MOLT-4 leukemia, 10.3%.

In the case of `COc1ccc(/C=C/C(=O)CCC(=O)O)cc1OC`, the growth in the assay on SK-MEL-2 melanoma is 97.5%; in the assay on EKVX NSCLC, 109%; with SN12C renal, 101%; in the assay on UO-31 renal, 83.3%; in the assay with TK-10 renal, 104%; in the assay with ACHN renal, 108%. Besides, the growth is 95.5% with CAKI-1 renal, 121% with A498 renal, 95.6% in the assay on CCRF-CEM leukemia and 102% with MOLT-4 leukemia.

As for `C=CCCCCOc1cccc(/C=C2\N=C3SCCCN3C2=O)c1`, the growth in the assay with SK-MEL-2 melanoma is 91.3%; in the assay with EKVX NSCLC, 95.9%; in the assay with SN12C renal, 89.8%; in the assay on UO-31 renal, 76.6%; with TK-10 renal, 99.4%; with ACHN renal it was 99.2%. The growth was 92.6% with CAKI-1 renal, 82.9% with A498 renal, 121% in the assay on CCRF-CEM leukemia and 96.9% in the assay on MOLT-4 leukemia.

Turning to `NC(=S)N1N=C(c2ccc(Cl)cc2)CC1c1cc2ccccc2[nH]c1=O` (stereo unspecified), the growth in the assay with SK-MEL-2 melanoma was 103%; with EKVX NSCLC it was 109%; in the assay on SN12C renal, 104%; with UO-31 renal, 82.7%; in the assay on TK-10 renal it was 109%; with ACHN renal, 107%. Moreover, the growth with CAKI-1 renal is 114%; in the assay with A498 renal, 89.5%; with MOLT-4 leukemia, 72.5%.

`CC(C)N(C(=S)SSC(=S)N(C(C)C)C(C)C)C(C)C`: the growth with SK-MEL-2 melanoma was 109%; with EKVX NSCLC it was 110%; with SN12C renal, 101%; in the assay on UO-31 renal, 80.3%; with TK-10 renal, 100%; in the assay on ACHN renal it was 98.2%. The growth in the assay with CAKI-1 renal was 85.8%; in the assay with A498 renal, 97.8%; in the assay on CCRF-CEM leukemia, 87.5%; in the assay on MOLT-4 leukemia it was 105%.

For the compound `C=CCN(CC#N)CC=C`, the growth in the assay with SK-MEL-2 melanoma is 117%; in the assay on EKVX NSCLC, 100%; in the assay on SN12C renal, 102%; in the assay on UO-31 renal, 92.4%; with TK-10 renal, 103%; with ACHN renal it was 109%. Moreover, the figures for the growth in the assay on CAKI-1 renal, with A498 renal and in the assay on MOLT-4 leukemia were 107%, 112% and 102%, respectively.

With `CC[C@H](C)[C@H](N)C(=O)O`, the growth with SK-MEL-2 melanoma was 109%; with EKVX NSCLC it was 107%; in the assay with SN12C renal, 101%; in the assay with UO-31 renal, 83.9%; in the assay on TK-10 renal, 121%; in the assay with ACHN renal, 103%. The values for the growth with CAKI-1 renal, in the assay with A498 renal and with MOLT-4 leukemia were 95.6%, 91% and 116%, respectively.

In the case of `O=C(c1ccccc1)C1OC1C(=O)c1ccccc1` (stereo unspecified), the growth in the assay with SK-MEL-2 melanoma was 34%; with EKVX NSCLC, 81.3%; with SN12C renal it was 28.2%; with UO-31 renal, 60.1%; with TK-10 renal it was 36.9%; with ACHN renal, 33.1%. Also, the growth in the assay with CAKI-1 renal was 14.6%; in the assay with A498 renal, 95.6%; with CCRF-CEM leukemia, 12.1%; in the assay with MOLT-4 leukemia, 45.6%.

Take `O=c1c2cc(Cl)ccc2oc2ccc(OCCCCCN3CCCCC3)cc12`: the growth in the assay with SK-MEL-2 melanoma was 64.8%; with EKVX NSCLC, 70.3%; with SN12C renal, 65.1%; in the assay with UO-31 renal it was 60.7%; in the assay on TK-10 renal, 69.2%; in the assay on ACHN renal, 94.8%. The growth with CAKI-1 renal is 70.8%; in the assay on A498 renal it was 75.6%; in the assay with CCRF-CEM leukemia, 39.8%; in the assay with MOLT-4 leukemia, 25.2%.

As for `O=C(CCl)Nc1ccc2c(c1)C(=O)c1ccccc1C2=O`, the growth in the assay on SK-MEL-2 melanoma was 19.1%; in the assay on EKVX NSCLC it was 57%; in the assay on SN12C renal it was -21.3% (active); in the assay with UO-31 renal, 46.6%; in the assay on TK-10 renal, -27.9% (active); in the assay on ACHN renal, -67.8% (active). The growth in the assay with A498 renal is 44%; with CCRF-CEM leukemia, -46.2% (active); in the assay with MOLT-4 leukemia it was -29.1% (active).

With `COc1cc(C2CC(c3ccccc3)=NN2C=O)ccc1Oc1nc2c(c(=O)n(C)c(=O)n2C)n1C` (stereo unspecified), the growth is 101% in the assay on SK-MEL-2 melanoma; 74.1% with EKVX NSCLC; 49% in the assay on SN12C renal; 62.4% with UO-31 renal; 110% with TK-10 renal; 86.9% in the assay with ACHN renal. In addition, the growth in the assay with A498 renal is 81.3%; in the assay with CCRF-CEM leukemia, 77.9%; in the assay on MOLT-4 leukemia, 62.2%.

For the compound `C[C@@H]1N=C(c2ccc3ccccc3c2)Nc2nc3ccccn3c2C1=O`, the growth in the assay with SK-MEL-2 melanoma is 36.3%; with EKVX NSCLC it was 75.6%; in the assay with SN12C renal, 60.1%; with UO-31 renal, 55.6%; in the assay with TK-10 renal it was 64.4%; in the assay on ACHN renal, 55.4%. For the same compound, the values for the growth in the assay on A498 renal, in the assay with CCRF-CEM leukemia and with MOLT-4 leukemia were 47.3%, 52.9% and 34.5%, respectively.

For `NC(N)=N/N=C/c1ccc(Cl)cc1`, the growth with SK-MEL-2 melanoma was 95.9%; in the assay with EKVX NSCLC, 64.2%; with SN12C renal, 94.9%; with UO-31 renal it was 73.3%; with TK-10 renal it was 84.9%; in the assay with ACHN renal it was 91.8%. The growth was 68.2% in the assay with A498 renal, 71% in the assay on CCRF-CEM leukemia and 53.9% with MOLT-4 leukemia.

In the case of `CCN(CC)CC(=O)Nc1c(C)ccc(N)c1C`, the growth in the assay on SK-MEL-2 melanoma is 99.4%; with EKVX NSCLC, 96.5%; with SN12C renal, 99.4%; in the assay with UO-31 renal it was 86.2%; in the assay on TK-10 renal it was 100%; in the assay on ACHN renal, 112%. Further, the growth with CAKI-1 renal was 102%; in the assay with CCRF-CEM leukemia, 112%; in the assay on MOLT-4 leukemia, 115%.
